Results from PubChem BioAssay (Tox21).
Results filed as inconclusive are left out. Where a call stands in place of a potency, no number is given. Activity calls are given as the source filed them. Calls follow the shape of the dose curve; as a rule, active = well fitted inhibition curve with a large enough effect in the repeat runs; inconclusive = weak or mixed curves; inactive = no such curve, though single readings can be large or run the other way.

Biological target: Cytochrome P450 3A4 (Homo sapiens) (UniProt P08684)
Sequence (P08684 whole entry, looked up): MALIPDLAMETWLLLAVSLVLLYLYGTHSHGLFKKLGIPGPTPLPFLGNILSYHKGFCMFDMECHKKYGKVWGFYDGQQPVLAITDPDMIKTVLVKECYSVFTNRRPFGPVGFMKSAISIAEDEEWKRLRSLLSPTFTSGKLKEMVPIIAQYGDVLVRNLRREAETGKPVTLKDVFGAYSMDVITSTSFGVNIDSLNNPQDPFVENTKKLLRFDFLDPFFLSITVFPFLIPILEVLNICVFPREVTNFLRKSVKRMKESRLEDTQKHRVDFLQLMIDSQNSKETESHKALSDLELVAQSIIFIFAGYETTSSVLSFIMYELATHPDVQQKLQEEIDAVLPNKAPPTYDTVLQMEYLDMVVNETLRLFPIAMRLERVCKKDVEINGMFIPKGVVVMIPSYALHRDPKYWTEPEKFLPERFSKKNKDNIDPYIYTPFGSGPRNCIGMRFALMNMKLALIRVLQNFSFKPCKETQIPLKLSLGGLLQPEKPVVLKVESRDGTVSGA
Experiment: Cytochrome P450 Family 3 Subfamily A Member 4 (CYP3A4) small molecule antagonists: luciferase reporter qHTS assay (AID 1671201); also: nearly all actives have a fitted effect of over 50% in size
Settings: P450-Glo CYP3A4 enzyme, luciferin luminescence, 1 h; series mostly up to 115 µM
Source text: National Center for Advancing Translational Sciences [NCATS]
U.S. Environmental Protection Agency [EPA]
National Institutes of Environmental Health Sciences [NIEHS]
National Toxicology Program [NTP]
U.S. Food and Drug Administration [FDA]
Cytochrome P450 (CYP) enzymes are membrane-bound hemeproteins that play a key role in metabolism of drugs and xenobiotics. Evaluation of the effect of chemicals on CYP isozymes is useful to minimize the adverse drug reactions and toxicities in drug development process. Tox21 chemicals were tested for their effect on CYP enzyme activities by using P450-Glo (TM) screening systems (Promega Corporation, Madison, WI). These systems provide a luminescent method containing proluciferin substrates and are converted to luciferin products by CYP isozymes. The luciferin products formed are detected with a luciferin detection reagent, and the amount of light produced is proportional to CYP activity. P450-Glo (TM) CYP3A4 screening system (Catalog. No. V9910) was used to detect the compounds that interfere in CYP3A4 activity. The positive control compound used for CYP3A4 assay is ketoconazole (Sigma-Aldrich, St. Louis, MO).
Tox21 Assay Protocol Summary:
Two ul of enzyme-substrate mix was dispensed into medium binding white/solid 1536-well plates (Greiner Bio-One North America Inc., Monroe, NC) using a BioRaptr Flying Reagent Dispenser (FRD, Beckman Coulter, Brea, CA). Compounds dissolved in DMSO and positive control (ketoconazole) were transferred to the assay plates at 23 nl using a Pintool station (Wako, San Diego, CA). The assay plates were incubated at room temperature for 10 min. Then 2 ul of NADPH regeneration solution was added to each well of the assay plates using an FRD and incubated at room temperature for 1 h. The reaction was stopped by adding 4 ul of detection reagent using an FRD and after 20 min incubation at room temperature the luminescence signal was measured using a ViewLux plate reader (Perkin Elmer, Shelton, CT). Data were expressed as relative luminescence units.
Potency is read from the fitted curve at half-maximal effect.

SMILES | Potency
CCCN(CCCl)c1c([N+](=O)[O-])cc(C(F)(F)F)cc1[N+](=O)[O-] | 22.4 µM (active)
Sc1ccccc1Cl | inactive
COC(=O)C(Br)CBr (stereo not given) | inactive
C=CC(C)=O | inactive
CC(=O)[C@H]1CC[C@H]2[C@@H]3CC[C@H]4C[C@](C)(O)CC[C@]4(C)[C@H]3CC[C@]12C | inactive
CCc1ccc(C(=O)NN(C(=O)c2cc(C)cc(C)c2)C(C)(C)C)cc1 | 5.03 µM (active)
Clc1ccc(C2(Cn3cncn3)CC(Br)CO2)c(Cl)c1 (stereo not given) | 0.126 µM (active)
COC(=O)c1cncn1C(C)c1ccccc1 (stereo not given) | 0.309 µM (active)
O=C=Nc1ccc(Cl)cc1 | inactive
O=C(NCc1cccnc1)Nc1ccc([N+](=O)[O-])cc1 | 0.796 µM (active)
COC(=O)C(Cl)C(=O)OC | inactive
O=C(O)C(F)(F)C(F)(F)C(F)(F)C(F)(F)C(F)(F)C(F)(F)C(F)(F)C(F)(F)C(F)(F)C(F)(F)F | inactive
O=C(O)CC(Cl)C(=O)O (stereo not given) | inactive
CCOS(C)(=O)=O | inactive
N#Cc1ccc(Cl)cc1 | inactive
COC(=O)C(C)N(C(=O)Cc1ccccc1)c1c(C)cccc1C (stereo not given) | inactive
c1ccc(C2CC2)c(OCC2=NCCN2)c1 | inactive
CC(C)N(C(=O)COc1nnc(C(F)(F)F)s1)c1ccc(F)cc1 | inactive
CC(C)(Cl)[N+](=O)[O-] | inactive
COc1c(C(C)(C)C)cc([N+](=O)[O-])c(C)c1[N+](=O)[O-] | inactive

SMILES | Potency
CCCCC(O)(Cn1cncn1)c1ccc(Cl)cc1Cl (stereo not given) | 0.126 µM (active)
O=S(=O)(Cl)c1ccccc1 | inactive
C=C(C#N)CCC#N | inactive
ClCC(Br)CBr (stereo not given) | inactive
Brc1ccccc1 | inactive
O=C1C(=O)c2cccc3cccc1c23 | inactive
C=CC(=O)OC(C)(C)C | inactive
CCC(Cl)CCl (stereo not given) | inactive
O=Cc1ccc2c(c1)OCO2 | inactive
Nc1ccc([N+](=O)[O-])cc1[N+](=O)[O-] | inactive
CC(=O)c1cc2c(cc1C)C(C)(C)C(C)CC2(C)C (stereo not given) | 25.2 µM (active)
CCOP(=O)(OCC)Oc1ccc([N+](=O)[O-])cc1 | inactive
O=C(CBr)Nc1ccc(Cl)cc1C(=O)c1ccccc1F | inactive
O=[N+]([O-])c1ccc(F)c([N+](=O)[O-])c1 | inactive
CCOC(=O)C(Cl)C(C)=O (stereo not given) | inactive
CCOP(O)OCC | inactive
CC(O)(CS(=O)(=O)c1ccc(F)cc1)C(=O)Nc1ccc(C#N)c(C(F)(F)F)c1 (stereo not given) | 2.33 µM (active)
Cl/C=C\C[N+]12CN3CN(CN(C3)C1)C2 | inactive
O=C(NC(=O)c1c(F)cccc1F)Nc1ccc(OC(F)(F)C(F)OC(F)(F)F)c(Cl)c1 (stereo not given) | inactive
CC(C)(C)c1cc([N+](=O)[O-])cc([N+](=O)[O-])c1O | inactive
